The entries come from a sample that favours hits as a whole.
KDM5B inh = Primary screen for KDM5B Histone Demethylases FDH-coupled qHTS; KDM5B demethylase, FDH-coupled NADH fluorescence (FDH is formaldehyde dehydrogenase); Potency, µM (highest dose often 57.7 µM), usual class: inhibitors; 220,000 compounds, 2.6% hits; AID 1347165, 2019; active = well fitted inhibition curve with a large enough effect; also: nearly all actives have a fitted effect of over 70% in size
Target sequence (Q9UGL1 whole entry, looked up): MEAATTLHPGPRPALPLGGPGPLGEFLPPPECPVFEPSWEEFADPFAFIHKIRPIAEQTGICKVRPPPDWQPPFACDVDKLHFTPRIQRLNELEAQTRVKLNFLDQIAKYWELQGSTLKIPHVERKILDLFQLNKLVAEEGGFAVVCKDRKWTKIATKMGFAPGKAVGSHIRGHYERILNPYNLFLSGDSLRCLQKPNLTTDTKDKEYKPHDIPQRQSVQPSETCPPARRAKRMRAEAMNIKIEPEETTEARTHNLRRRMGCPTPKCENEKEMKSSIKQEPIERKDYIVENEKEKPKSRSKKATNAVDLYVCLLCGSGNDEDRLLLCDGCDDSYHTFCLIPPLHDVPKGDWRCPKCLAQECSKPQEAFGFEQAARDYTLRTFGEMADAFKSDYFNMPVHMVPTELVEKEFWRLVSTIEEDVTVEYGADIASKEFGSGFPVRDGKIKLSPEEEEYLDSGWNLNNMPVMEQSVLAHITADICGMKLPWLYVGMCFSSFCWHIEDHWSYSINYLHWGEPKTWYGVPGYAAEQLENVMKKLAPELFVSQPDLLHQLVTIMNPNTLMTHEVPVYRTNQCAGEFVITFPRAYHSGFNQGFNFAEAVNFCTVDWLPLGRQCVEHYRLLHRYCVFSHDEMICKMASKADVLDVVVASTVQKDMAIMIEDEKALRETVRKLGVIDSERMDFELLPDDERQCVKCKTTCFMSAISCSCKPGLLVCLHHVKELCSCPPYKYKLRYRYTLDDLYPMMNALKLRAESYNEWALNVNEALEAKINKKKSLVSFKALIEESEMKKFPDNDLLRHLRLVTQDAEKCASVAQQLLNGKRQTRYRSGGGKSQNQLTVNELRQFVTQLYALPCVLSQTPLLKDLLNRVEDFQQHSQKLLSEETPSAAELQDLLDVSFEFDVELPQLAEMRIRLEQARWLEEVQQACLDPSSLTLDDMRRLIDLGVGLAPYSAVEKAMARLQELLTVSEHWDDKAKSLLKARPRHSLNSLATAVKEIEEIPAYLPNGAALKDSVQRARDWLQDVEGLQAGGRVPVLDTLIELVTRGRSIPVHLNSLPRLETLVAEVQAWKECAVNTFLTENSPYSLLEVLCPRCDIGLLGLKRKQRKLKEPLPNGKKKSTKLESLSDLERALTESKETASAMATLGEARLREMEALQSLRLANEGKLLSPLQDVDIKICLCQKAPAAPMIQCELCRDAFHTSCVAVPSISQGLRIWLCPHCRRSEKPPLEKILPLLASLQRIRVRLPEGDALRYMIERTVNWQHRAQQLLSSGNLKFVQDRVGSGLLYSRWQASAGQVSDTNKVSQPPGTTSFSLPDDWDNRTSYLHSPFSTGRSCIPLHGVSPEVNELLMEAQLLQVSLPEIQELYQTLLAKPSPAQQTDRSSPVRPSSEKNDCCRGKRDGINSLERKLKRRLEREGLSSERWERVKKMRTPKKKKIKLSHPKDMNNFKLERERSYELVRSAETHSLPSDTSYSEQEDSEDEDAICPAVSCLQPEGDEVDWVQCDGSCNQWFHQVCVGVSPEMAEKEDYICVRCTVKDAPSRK
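KDM5BΔAP (200 nM final) in 50 mM HEPES pH 7.5, 0.01% Tween-20 was preincubated 10 min at RT with compound over a concentration range. Substrate mix (H3K4me3 12.5 µM, α-KG 25 µM, Fe²⁺, ascorbate, NAD⁺, FDH) was added, and NADH fluorescence change over 30 min gave dose-response curves.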
Each line names hits and unclear results; the compound was inactive in the other large screens.

Cc1c(C(=O)Nc2cccc(S(=O)(=O)N3CCCC3)c2)oc2c(F)cccc12	none
CC(=O)c1cccc(NC(=O)Cn2ccn3nc(-c4ccccc4)c(CO)c3c2=O)c1	none
Cc1cccc(C)c1NC(=O)CN(C)C(=O)CSc1ccc(F)c(F)c1	none
O=C(c1ccc(F)cc1)N1CCC(OC2CCN(Cc3ccccc3)CC2)CC1	none
O=C(NCCN1CCCCC1)c1ccc(N2CC3CC(C2)[C@H]2CCCC(=O)N2C3)nc1 (some centres undefined)	none
CCOC(=O)C1CCN(C(=O)c2cn(-c3ccccc3)nc2-c2ccc(Br)cc2)CC1	none
CC(=O)Nc1cccc(NC(=O)COC(=O)c2ccccc2OCc2cccc(Br)c2)c1	none
Cn1nc(C(=O)OCCOc2ccc(C#N)cc2)c2ccccc2c1=O	none
CC1(C)CCCC(C)(C#CCN2CCN(C(=O)c3ccccc3)CC2)O1 (centres undefined)	none
O=C(Nc1ccc(F)c(Cl)c1)c1cc2n(n1)CC(c1ccc(Cl)cc1)OC2 (centres undefined)	KDM5B inh 25.1µM
CC(C)Sc1ccc2nn(CC(=O)Nc3ccccc3F)c(=O)n2n1	none
Cc1ccc(-c2c(C(=O)O)sc3c2cnc2ccc(C)cc23)cc1	none
Cn1cc(-c2cn(C)c(=O)n3cc(CNc4ccccc4)nc23)cn1	none
CN(C)CCN(Cc1ccc(F)cc1)C(=O)c1cccc(S(C)(=O)=O)c1	none
COC(=O)c1ccc(C2CC(=O)Nc3c2cc(Br)c2ccccc32)cc1 (centres undefined)	none
CN1CCCN(S(=O)(=O)c2ccc(C(F)(F)F)cc2)c2ccccc21	KDM5B inh 14µM
Cc1ccc(C#N)c(N2CCCC(c3n[nH]c(=O)n3-c3ccccc3)C2)n1 (centres undefined)	KDM5B inh 31.6µM
Cc1ccc(NC(=O)N2CCC(n3cnnc3C3CC3)C2)c(Cl)c1 (centres undefined)	none
COc1ccc(-c2cc(C(=O)NCCCN3CCOCC3)c3ccccc3n2)cc1OC	none
COc1ccc(-c2cc(C(=O)N3CCOCC3)c3c(C)nn(-c4ccccc4)c3n2)cc1	KDM5B inh 79.4µM
CNC(=O)c1nn(CN2CCN(C(c3ccccc3)c3ccccc3)CC2)c(=O)c2ccccc12	none
COc1ccccc1CN1Cc2[nH]cnc2C[C@H]1c1nc(-c2cccc(C)c2)no1	none
Cc1ccc(NC(=O)Nc2nnc(N(C)Cc3ccccc3)s2)c(C)c1	none
COC(=O)[C@@H]1Cc2c([nH]c3ccccc23)C(C)N1C(=O)c1ccccc1 (some centres undefined)	none
CCCc1noc(-c2ccn3c(CNC(=O)c4ccco4)nnc3c2)n1	KDM5B inh 28.2µM
CCN1CCCC1CNC(=O)C(=O)Nc1cccc2[nH]ccc12 (centres undefined)	none
Cc1ccc(-c2nccn3cc(C(=O)NCCc4ccccn4)nc23)cc1	none
COCCN1CCC(N2CCN(C(=O)CCCc3ccccc3)CC2)C1=O (centres undefined)	none
CN(C)C[C@@H]1CN(c2ncccn2)C[C@H]1NC(=O)c1ccnn1C	KDM5B inh 28.2µM
Cc1nc(C)c(C(=O)NCC2Cn3cccc3C(=O)N2Cc2ccccc2)s1 (centres undefined)	none
CC(=O)N1CCN(C(=O)c2nc(N)nc3c2CCCC3)CC(O)C1 (centres undefined)	KDM5B inh 25µM
Cn1c(Cl)nc2c1c(=O)n(Cc1ccc(Cl)cc1Cl)c(=O)n2C	none
CCNc1c(NC(=O)Nc2ccc(OCC)cc2)c(=O)oc2ccccc12	none
COCCn1cnnc1SCc1cccc(F)c1	none
Cc1oc(-c2ccccc2)nc1CC(=O)N1CCOCC1(C)C	none
Cn1ccnc1C(O)c1cc2n(n1)CCN(C/C=C/c1ccccc1)C2 (centres undefined)	none
COc1cccc(-c2nc3cnccn3c2NCCC(=O)N2CCN(C(C)C)CC2)c1	KDM5B inh 28.2µM
Cc1cn(CC(=O)N2CCc3nc(-c4cn[nH]c4)[nH]c3C2)c(=O)[nH]c1=O	none
COc1ccc(CN(C(=O)Cc2n[nH]c(=O)c3ccccc23)C2CC2)cc1	none
Cc1ccccc1C(=O)Nc1ccc2c(c1)CCC2	none
COc1ccc(C(=O)COc2ccc3c(c2)OCO3)cc1OC	none
CSc1ncc(C(=O)N2CCC(c3nccn3CCN(C)C)CC2)cn1	none
NC(=O)NC(=O)CSc1ccc2ccccc2n1	none
COC(=O)c1cnc(Nc2cccc(C(F)(F)F)c2)c([N+](=O)[O-])c1	none
COC(=O)CNC(=O)C1CCc2nnc(-c3ccc(Cl)nc3)n21 (centres undefined)	none
CCc1noc(-c2cccn3c(CNC(=O)c4ccco4)nnc23)n1	KDM5B inh 28µM
COc1ccc(-c2ccc3ncc(Nc4ccnc(N5CCOCC5)c4)n3n2)cn1	none
COc1ccc(-c2cc3ncc4c(n3n2)-c2cc(F)ccc2OC4)cc1	none
COc1ccccc1C(=O)NCc1nc2cccnc2n1Cc1ccc(F)cc1	none
CCn1cc(-c2ccc(Cl)cc2)cc1C(=O)NCc1ccncc1	none
C[S+](=O)([O-])CCn1ncc2cc(OCC3CCN(C(=O)OC4CCCC4)CC3)ccc21	none
O=C(c1nc2ncccn2n1)N1CCCn2cc(-c3ccccc3)nc21	none
Cc1ccc(CNC(=O)C2(C)CN(S(C)(=O)=O)CC(=O)N2c2ccc(C(C)C)cc2)cc1 (centres undefined)	none
COc1ccc(CNC(=O)c2cc3n(n2)CC(c2ccc(Cl)cc2)OC3)cc1 (centres undefined)	none
CCOc1ccccc1-c1noc(-c2nnn3c2COC(c2ccc(OC)cc2)C3)n1 (centres undefined)	KDM5B inh 17.8µM
O=C(CCC1CCCCC1)NCC1CC2c3ccccc3C1c1ccccc12 (centres undefined)	none
Cc1c(C(=O)N[C@H](c2cnn(C)c2)C2CC(O)C2)sc2nc[nH]c(=O)c12 (some centres undefined)	none
Cc1cc2cccc(-c3nc(C4CCOC4)no3)c2o1 (centres undefined)	KDM5B inh 22µM
CN(C)C[C@@H]1CN(Cc2ccncc2)C[C@H]1NS(=O)(=O)Cc1ccccc1	none
Cn1c(=O)c2c(ncn2CC(O)COc2ccc(C#N)cc2)n(C)c1=O (centres undefined)	none
Cc1cc(C(=O)COc2ccc3ccc(=O)oc3c2)c(C)n1C1CC1	none
CCOC(=O)c1cnc(N2CCN(Cc3ccccc3)CC2)c2ccccc12	none
COc1nccnc1NC1CCN(C(=O)NC2CCCCC2)CC1	KDM5B inh 32µM
O=C(CSc1n[nH]c(-c2ccncc2)n1)Nc1cccc(C(F)(F)F)c1	none
O=C(OCCCC(F)(F)C(F)(F)F)c1cccc([N+](=O)[O-])c1	none
CNS(=O)(=O)Cc1ccccc1CNC(=O)c1cccc(F)c1	none
Cc1ccc2c(C(=O)NCc3ccc(Cl)cc3)cnn2c1	KDM5B inh 35.5µM
Cc1cccc(NC(=O)CSCn2nnc3c(=O)[nH]c(Cc4ccc(F)cc4)nc32)c1C	none
O=C(Cc1ccccc1)N1CCCC2(C1)Nc1cccnc1NC2=NC1CCCC1 (centres undefined)	KDM5B inh 28µM
COc1cccc(CN2CCCC3(COc4ccccc4C(=O)N3)C2)c1 (centres undefined)	KDM5B inh 35µM
CCc1noc(C)c1C(=O)Nc1sc(C)cc1C(=O)OC	none
Cc1ccc(N2CC(c3noc(-c4cc(F)cc(F)c4)n3)CC2=O)cc1 (centres undefined)	none
Cn1c(SCC(=O)NCc2ccc3c(c2)OCO3)nnc1-c1ccco1	none
CCCc1noc(-c2ccn3c(CNC(=O)c4ccc5ccccc5n4)nnc3c2)n1	KDM5B inh 12.6µM
O=C(c1ccccc1F)N1CCC2(CC1)CC(N(Cc1ccccc1)C1CC1)CCO2 (centres undefined)	none
CN1CC(=O)N(c2ccc(Cl)cc2)Cc2c1ncnc2N1CCC(Cc2ccccc2)CC1	none
CCCNS(=O)(=O)c1ccc(C(=O)NCc2cc3n(n2)CCNC3)cc1	none
CC(=O)Nc1ccccc1NC(=O)CCC1CCCC1	none
O=CN1CCN(C(C(=O)O)c2c[nH]c3cc(OCc4ccccc4)ccc23)CC1 (centres undefined)	none
